The source of these data is PubChem BioAssay (NCI).

“And” between values parts separate entries of the source, which are not always exact repeats. Equal values may be shown once. This is part of a sample that, as a whole, favours compounds with a hit. Of some 79,000 tested, about 15% had one in any assay. The source made the active and inactive calls. Rule as the data show it: active = growth inhibition above about 70%; inactive = the rest.

A short description of the first assay: NCI Yeast Anticancer Drug Screen. Data for the mec2-1 strain (AID 157). The note with it: S. cerevisiae mec2-1 strain, at 50.0 µM, hits give high values. The essentials:
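Each compound was tested on mec2-1 yeast, a strain altered in DNA damage repair or cell cycle control. Growth inhibition is reported relative to vehicle.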
`Cc1ccccc1Nc1n[nH]c(=S)s1`: the growth inhibition was 17.8% (inactive). Take `N#[N+]c1c(O)cc(S(=O)(=O)O)c2ccccc12`: the growth inhibition is -8.45% (inactive). On the same count and under the same terms, to `Cc1n[nH]c(=O)n(/N=C\c2c[nH]c3ccccc23)c1=O` belongs -4.55% (inactive); to `CCCCCCCC/C=C\CCCCCCCCOC(N)=O`, -26.8% (inactive); to `CCOC(=O)CC(=O)c1ccc(C)cc1`, -3.45% (inactive). Take `NC(=O)NC(CCCN=C(N)N)C(=O)O` (centres undefined): the growth inhibition was -36.3% (inactive). `CN1C2CCC1CC(OC(=O)C(O)c1ccccc1)C2` (centres undefined): the growth inhibition was -3.75% (inactive).

With `COC(=O)C1=CCCC2CN3CCc4c([nH]c5ccccc45)C3CC12` (centres undefined), the growth inhibition was -7.8% (inactive).

In the case of `COC(=O)c1ccc2oc(=O)cc(C)c2c1O`, the growth inhibition is -7.75% (inactive). As for `CCOc1ccc(Br)cc1/C=C1\N=C(c2ccccc2)OC1=O`, the growth inhibition is -12.2% (inactive). Consider `CC1CC(C)(C)N=C(Cc2ccccc2)O1` (centres undefined), for which the growth inhibition was -11.6% (inactive). Consider `COc1cc(OC)cc(C(=O)Cl)c1`, for which the growth inhibition is -40% (inactive).

As to `CCOC(=O)c1sc(N)nc1-c1ccccc1`, the growth inhibition is 4% (inactive). Turning to `O=C(/C(=N/N=C\c1ccc([N+](=O)[O-])cc1)c1ccccc1)c1ccccc1`, the growth inhibition is -18.4% (inactive). Turning to `COc1cc(C2N(c3ccccc3)CCN2c2ccccc2)cc(OC)c1OC`, the growth inhibition is 62.9% (inactive).

The next assay is described as follows: NCI Yeast Anticancer Drug Screen. Data for the sgs1 mgt1 strain (AID 161).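 Also: 0% = growth of cultures given vehicle only.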 The note with it: S. cerevisiae sgs1 mgt1 strain, at 50.0 µM, hits give high values. An outline of the steps: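 Inhibition of yeast growth, normalised to vehicle-treated controls, is reported for a strain bearing genetic alterations in DNA damage repair.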
Take `CCOC(=O)CC(=O)c1ccccc1`: the growth inhibition is 8.9% (inactive) and -0.85% (inactive). Regarding `Cc1c(CNc2ccc(C(=O)NC(CC(=O)O)C(=O)O)cc2)ccc2nc(N)nc(N)c12` (centres undefined), the growth inhibition is 47.8% (inactive).

Regarding `CCCCCCCCCC(O)CC(=O)c1c(O)cccc1O` (centres undefined), the growth inhibition was 82.8% (active). With `COc1ccc(-c2coc3c4c(ccc3c2=O)OCO4)cc1OC`, the growth inhibition was 0.45% (inactive). On the same count and under the same terms, to `CC(C)n1c2c([n+](C)c1/C=C/c1ccccc1)C(=O)c1ccccc1C2=O` belongs 89.9% (active).

A further assay is described as follows: NCI Yeast Anticancer Drug Screen. Data for the cln2 rad14 strain (AID 165).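 Also: 0% = growth equal to vehicle treated cultures.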 The note with it: S. cerevisiae cln2 rad14 strain, at 50.0 µM, hits give high values. The essentials: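 Test compounds were added to cln2 rad14 yeast cultures; inhibition of growth was then determined by comparison with vehicle treatment.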
As to `OCCOCCOCCOCCO`, the growth inhibition was -48.1% (inactive). On to `CCOC(=O)CC(=O)c1ccccc1`, for which the growth inhibition is 10.8% (inactive) and 11.1% (inactive).

Regarding `Cc1c(CNc2ccc(C(=O)NC(CC(=O)O)C(=O)O)cc2)ccc2nc(N)nc(N)c12` (centres undefined), the growth inhibition was 9.35% (inactive). Turning to `CCCCCCCCCC(O)CC(=O)c1c(O)cccc1O` (centres undefined), the growth inhibition was 86.2% (active).

Consider `COc1ccc(-c2coc3c4c(ccc3c2=O)OCO4)cc1OC`, for which the growth inhibition is 7.2% (inactive). With `CC(C)n1c2c([n+](C)c1/C=C/c1ccccc1)C(=O)c1ccccc1C2=O`, the growth inhibition is 88.9% (active).

A further assay is described as follows: NCI Yeast Anticancer Drug Screen. Data for the bub3 strain (AID 167). The note with it: S. cerevisiae bub3 mutant strain, at 50.0 µM, hits give high values. An outline of the steps:
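Whole-cell yeast assay. The mutant strain was incubated with compounds, and growth inhibition was determined by comparison with vehicle-treated cells.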
For the compound `CCOC(=O)CC(=O)c1ccccc1`, the growth inhibition is 13.8% (inactive) and -12.7% (inactive). Same read-out and setting: to `Cc1c(CNc2ccc(C(=O)NC(CC(=O)O)C(=O)O)cc2)ccc2nc(N)nc(N)c12` (centres undefined) belongs 16.4% (inactive). As to `CCCCCCCCCC(O)CC(=O)c1c(O)cccc1O` (centres undefined), the growth inhibition was 82.1% (active).

For the compound `COc1ccc(-c2coc3c4c(ccc3c2=O)OCO4)cc1OC`, the growth inhibition was -8.45% (inactive).

A short description of the next assay: NCI Yeast Anticancer Drug Screen. Data for the mlh1 rad18 strain (AID 175). The note with it: S. cerevisiae mlh1 rad18 strain growth inhibition; at 50.0 µM; hits give high values. The essentials: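 Inhibition values reflect reduced growth of mutant yeast versus vehicle-treated controls following compound exposure; the mutations affect DNA damage repair.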
`N=C(N)c1ccc(N=NNc2ccc(C(=N)N)cc2)cc1`: the growth inhibition was 84% (active). Consider `Cc1ccccc1Nc1n[nH]c(=S)s1`, for which the growth inhibition is 33% (inactive). Still for that read-out and setting: to `N#[N+]c1c(O)cc(S(=O)(=O)O)c2ccccc12` belongs -10.4% (inactive). On to `Nc1ccc2ccc(N)cc2c1`, for which the growth inhibition is -33.1% (inactive). Regarding `Nc1nc([Se]c2nc(N)nc3c2ncn3C2OC(CO)C(O)C2O)c2ncn(C3OC(CO)C(O)C3O)c2n1` (centres undefined), the growth inhibition was -32.2% (inactive). As for `Cc1n[nH]c(=O)n(/N=C\c2c[nH]c3ccccc23)c1=O`, the growth inhibition was -1.55% (inactive). As for `CCCCCCCC/C=C\CCCCCCCCOC(N)=O`, the growth inhibition was -17.1% (inactive).

`CCOC(=O)CC(=O)c1ccc(C)cc1`: the growth inhibition is 9.75% (inactive). Take `O=C1C2C3C=CC(C2C(=O)N1CO)C1C2C(=O)N(CO)C(=O)C2C31` (centres undefined): the growth inhibition is 2.2% (inactive). With `NC(=O)NC(CCCN=C(N)N)C(=O)O` (centres undefined), the growth inhibition is -36.1% (inactive). The same measure, in the same setting: to `CN1C2CCC1CC(OC(=O)C(O)c1ccccc1)C2` (centres undefined) belongs 7.45% (inactive); to `COC(=O)C1=CCCC2CN3CCc4c([nH]c5ccccc45)C3CC12` (centres undefined), 18% (inactive). Consider `CC(=O)NC(C(=O)O)C(C)C.CC(=O)NC(C(=O)O)C(C)C.[NH-]C1CCCCC1[NH-].[Pt+2]` (centres undefined), for which the growth inhibition was 7.05% (inactive) and 50% (inactive). Consider `O=C(O)C(O)C(O)C(OC1OC(CO)C(O)C(O)C1O)C(O)CO.O=C(O)C(O)C(O)C(OC1OC(CO)C(O)C(O)C1O)C(O)CO.[NH-]C1CCCCC1[NH-].[Pt+2]` (centres undefined), for which the growth inhibition was -63.5% (inactive). `CN(C)c1ccc2c(Nc3ccc(NS(C)(=O)=O)cc3)c3ccc(N(C)C)cc3nc2c1`: the growth inhibition was 65.6% (inactive). With `CCN(CC)CCN(C)CC(=O)Nc1ccccc1C`, the growth inhibition is 38.4% (inactive).

As for `O=C1CCCCCC2=NC12` (centres undefined), the growth inhibition was -25.6% (inactive). As for `CCOc1ccc(/C=C(/C#N)C(N)=O)cc1`, the growth inhibition is 9.05% (inactive). As to `N=C(N)c1ccc(N=Nc2c(O)ccc3cc(O)ccc23)cc1`, the growth inhibition was -27.5% (inactive). Consider `[Br][Sn]([CH2][Sn]([Br])([c]1ccccc1)[c]1ccccc1)([c]1ccccc1)[c]1ccccc1`, for which the growth inhibition was 81.8% (active). For the compound `COC(=O)c1ccc2oc(=O)cc(C)c2c1O`, the growth inhibition is 11.7% (inactive). On to `N#CCS(=O)(=O)c1cccc[n+]1[O-]`, for which the growth inhibition was -37.5% (inactive). Still for that read-out and setting: to `CCOc1ccc(Br)cc1/C=C1\N=C(c2ccccc2)OC1=O` belongs 1.7% (inactive); to `O=C(O)C(=O)C(O)C(O)C(O)CO.O=C(O)C(=O)C(O)C(O)C(O)CO.[NH-]C1CCCCC1[NH-].[Pt+2]` (centres undefined), -53.1% (inactive); to `CC1CC(C)(C)N=C(Cc2ccccc2)O1` (centres undefined), 2.05% (inactive). Still for that read-out and setting: then `CCCCCCCCCC(O)CC(=O)c1c(O)cccc1O` (centres undefined), with 78.7% (active). For `COc1cc(OC)cc(C(=O)Cl)c1`, the growth inhibition was -16.1% (inactive). On to `[Cl][Sn]([CH2][Sn]([Cl])([c]1ccccc1)[c]1ccccc1)([c]1ccccc1)[c]1ccccc1`, for which the growth inhibition is 82.2% (active). Take `COc1ccc(-c2coc3c4c(ccc3c2=O)OCO4)cc1OC`: the growth inhibition is -30.8% (inactive). The same measure, in the same setting: to `CCOC(=O)c1sc(N)nc1-c1ccccc1` belongs 24.6% (inactive); to `O=C(/C(=N/N=C\c1ccc([N+](=O)[O-])cc1)c1ccccc1)c1ccccc1`, -1.25% (inactive); to `NCCSC(C[N+](=O)[O-])c1ccccc1Cl` (centres undefined), 87.4% (active). Take `COc1cc(C2N(c3ccccc3)CCN2c2ccccc2)cc(OC)c1OC`: the growth inhibition was 43.1% (inactive).

Regarding `CC(C)c1cc(C(=O)O)c(O)c(C(C)C)c1.CC(C)c1cc(C(=O)O)c(O)c(C(C)C)c1.[Cu]`, the growth inhibition is 54.6% (inactive).
